From PubChem BioAssay
Potency and affinity values are given separately. Activity calls are given as the source filed them.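 How the source made its calls, unless noted: active means a dose-response fit showing signal loss, with half-maximal concentration no higher than twice the top tested dose; inconclusive means flat fit between 30% and 70% signal loss, or poor fit; inactive means the rest.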

Assay: C. neoformans lysis by adenylate kinase leakage – AK release luminescence, cherry-picks, dose response (AID 687000;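 active means fitted dose curve reaches 40% lysis signal rise at or below the highest valid concentration tested for that sample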;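 further: luminescent detection of adenylate kinase leaking from lysed yeast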)
Details: 4 h, 100% = twice the neutral-control signal; series mostly up to 15 µM

| Structure (SMILES) | outcome |
| --- | --- |
| O=C(COc1ccc2c(c1)CCC2)NCc1ccc(Cl)cc1 | inactive |
| CCCN1C(=O)C(O)(C2CC(=O)CC(C)(C)O2)c2ccccc21 (stereo not given) | inactive |
| C#CCN(C(=O)c1ccc(OC2CCN(C(=O)CCOC)CC2)cc1)C1CCCCC1 | inactive |
| CNC[C@@H]1Oc2c(NS(=O)(=O)c3ccc(Cl)cc3)cccc2C(=O)N([C@H](C)CO)C[C@H]1C | inactive |
| C[C@H]1CN([C@@H](C)CO)C(=O)c2cc(-c3ccccc3)cnc2O[C@@H]1CN(C)C(=O)c1ccccn1 | inactive |
| O=C(CN(c1ccc(F)cc1)S(=O)(=O)c1ccccc1)NC1CC2CCC1C2 (stereo not given) | inactive |
| CN1c2ccc(-c3ccc(F)cc3)cc2[C@@H]2[C@@H](CCN2C(=O)C2CCOCC2)[C@@H]1CO | inactive |
| COc1ccccc1-c1ccc([C@H]2[C@H](C#N)N(C(=O)C3CC3)[C@H]2CO)cc1 | inactive |
| Cc1cccc(OCC(=O)NCc2ccccc2)c1 | inactive |
| Cc1cc(C)cc(OCC(=O)NC(C)c2ccccc2)c1 (stereo not given) | inactive |
| CCCC(=O)Nc1ccc2c(c1)OC[C@@H](C)N(Cc1ccccn1)C[C@@H](C)[C@H](OC)CN(C)C2=O | inactive |
| C/C=C/c1ccc([C@@H]2[C@@H](C#N)N(S(=O)(=O)c3cccc(F)c3)[C@@H]2CO)cc1 | inactive |
| Cc1noc(C)c1NC(=O)N(C)C[C@H]1Oc2ccc(NC(=O)C3CC3)cc2CC(=O)N([C@@H](C)CO)C[C@H]1C | inactive |
| CO[C@@H]1CN(C)C(=O)c2ccc(NS(=O)(=O)c3ccc(Oc4ccccc4)cc3)cc2OC[C@H](C)NC[C@H]1C | inactive |
| c1ccc(-n2ncc3c(NCc4ccc5c(c4)OCO5)ncnc32)cc1 | inactive |
| CCC(C)N(C(=O)CSc1ncnc2c1cnn2-c1ccccc1)C1CCS(=O)(=O)C1 (stereo not given) | inactive |
| O=C(NC(=S)Nc1ccccc1[N+](=O)[O-])c1ccccc1 | inactive |
| COc1ccc(NC(=S)NCc2ccccc2Cl)c(OC)c1 | inactive |
| C[C@H]1CN([C@@H](C)CO)C(=O)c2cc(C#CC3(O)CCCC3)cnc2O[C@@H]1CN(C)Cc1cccnc1 | inactive |
| CO[C@H]1CC[C@@H]2CCOc3c(C#N)cccc3C(=O)N(C)C[C@@H](OC)[C@@H](C)C(=O)N(C)C[C@@H]1O2 | inactive |

| Structure (SMILES) | outcome |
| --- | --- |
| CCNC(=O)C[C@H]1CC[C@@H](NC(=O)NC2CCCCC2)[C@H](CO)O1 | inactive |
| O=C(NC(=S)NCC1COc2ccccc2O1)c1ccccc1 (stereo not given) | inactive |
| COc1ccc(NC(=O)N(C)C[C@H]2OCCCC[C@@H](C)Oc3ccc(NC(=O)c4ccccc4)cc3C(=O)N([C@H](C)CO)C[C@H]2C)cc1 | inactive |
| Cc1cc(C(=O)Nc2cccc3c2O[C@@H](CN(C)S(=O)(=O)c2ccccc2)[C@@H](C)CN([C@@H](C)CO)C3=O)n(C)n1 | inactive |
| CC(NC(=O)COc1ccccc1C(C)(C)C)c1ccccc1 (stereo not given) | inactive |
| O=C1CCC(C(=O)Nc2cccc3ccccc23)N1 (stereo not given) | inactive |
| C[C@@H]1CN([C@@H](C)CO)C(=O)c2cc(NC(=O)C3CC3)ccc2O[C@H]1CN(C)Cc1ccc2c(c1)OCO2 | inactive |
| C[C@H]1CN([C@@H](C)CO)C(=O)CCCn2cc(nn2)CO[C@@H]1CN(C)Cc1ccc(C(F)(F)F)cc1 | inactive |
| C[C@H](CO)N1C[C@H](C)[C@@H](CN(C)Cc2ccc(Oc3ccccc3)cc2)Oc2ccc(NC(=O)Nc3ccc4c(c3)OCO4)cc2C1=O | inactive |
| CNC[C@H]1OCCCC[C@H](C)Oc2ccc(NC(=O)Cc3ccccc3)cc2C(=O)N([C@H](C)CO)C[C@@H]1C | inactive |
| C/C=C/c1ccc([C@@H]2[C@@H](CNC(=O)C3CCC3)N(C(=O)NCCC)[C@H]2CO)cc1 | inactive |
| CCC(=O)N1[C@H](CO)[C@H](c2ccc(-c3ccc(F)cc3)cc2)[C@@H]1CNC(C)=O | inactive |
| Cc1cccc(C)c1NC(=S)NN(Cc1ccccc1)c1ccccc1 | inactive |
| CCC(C)(C(=O)Nc1ccccc1C)N(C(=O)CNC(C)=O)c1ccccc1C (stereo not given) | inactive |
| Cc1ccc(CSc2ncnc3c2cnn3-c2ccccc2)cc1 | inactive |
| CN1c2ccc(-c3ccc(F)cc3)cc2[C@H]2[C@H](CCN2S(=O)(=O)c2cccc(F)c2)[C@H]1CO | inactive |
| CC(NC(=O)COc1ccccc1-c1ccccc1)c1ccccc1 (stereo not given) | inactive |
| CCC(=O)N1[C@H](CO)[C@@H](c2ccc(-c3cccnc3)cc2)[C@@H]1CN(C)C(C)=O | inactive |
| O=C(C[C@H]1CC[C@H]2[C@@H](COC[C@H](O)CN2Cc2cc(F)cc(F)c2)O1)Nc1nccs1 | inactive |
| O=C(NC[C@H]1[C@H](c2ccccc2)[C@H](CO)N1C(=O)Cc1cccnc1)C1CCC1 | inactive |

Assay: viability loss in HepG2 hepatoma cells – cell-based, cherry-picks, set 2, cytotoxicity control, dose response (AID 687002)
Details: ATP luminescence (CellTiter-Glo), 48 h; series mostly up to 26 µM

| Structure (SMILES) | outcome |
| --- | --- |
| O=C(COc1ccc2c(c1)CCC2)NCc1ccc(Cl)cc1 | inactive |
| CCCN1C(=O)C(O)(C2CC(=O)CC(C)(C)O2)c2ccccc21 (stereo not given) | inactive |
| C#CCN(C(=O)c1ccc(OC2CCN(C(=O)CCOC)CC2)cc1)C1CCCCC1 | inactive |
| CNC[C@@H]1Oc2c(NS(=O)(=O)c3ccc(Cl)cc3)cccc2C(=O)N([C@H](C)CO)C[C@H]1C | inactive |
| C[C@H]1CN([C@@H](C)CO)C(=O)c2cc(-c3ccccc3)cnc2O[C@@H]1CN(C)C(=O)c1ccccn1 | inactive |
| O=C(CN(c1ccc(F)cc1)S(=O)(=O)c1ccccc1)NC1CC2CCC1C2 (stereo not given) | inactive |
| CN1c2ccc(-c3ccc(F)cc3)cc2[C@@H]2[C@@H](CCN2C(=O)C2CCOCC2)[C@@H]1CO | inactive |
| COc1ccccc1-c1ccc([C@H]2[C@H](C#N)N(C(=O)C3CC3)[C@H]2CO)cc1 | inactive |
| Cc1cccc(OCC(=O)NCc2ccccc2)c1 | inactive |
| Cc1cc(C)cc(OCC(=O)NC(C)c2ccccc2)c1 (stereo not given) | inactive |
| CCCC(=O)Nc1ccc2c(c1)OC[C@@H](C)N(Cc1ccccn1)C[C@@H](C)[C@H](OC)CN(C)C2=O | inactive |
| C/C=C/c1ccc([C@@H]2[C@@H](C#N)N(S(=O)(=O)c3cccc(F)c3)[C@@H]2CO)cc1 | inactive |
| Cc1noc(C)c1NC(=O)N(C)C[C@H]1Oc2ccc(NC(=O)C3CC3)cc2CC(=O)N([C@@H](C)CO)C[C@H]1C | inactive |
| CO[C@@H]1CN(C)C(=O)c2ccc(NS(=O)(=O)c3ccc(Oc4ccccc4)cc3)cc2OC[C@H](C)NC[C@H]1C | inactive |
| c1ccc(-n2ncc3c(NCc4ccc5c(c4)OCO5)ncnc32)cc1 | inactive |
| CCC(C)N(C(=O)CSc1ncnc2c1cnn2-c1ccccc1)C1CCS(=O)(=O)C1 (stereo not given) | inactive |
| O=C(NC(=S)Nc1ccccc1[N+](=O)[O-])c1ccccc1 | inactive |
| COc1ccc(NC(=S)NCc2ccccc2Cl)c(OC)c1 | inactive |
| C[C@H]1CN([C@@H](C)CO)C(=O)c2cc(C#CC3(O)CCCC3)cnc2O[C@@H]1CN(C)Cc1cccnc1 | inactive |
| CO[C@H]1CC[C@@H]2CCOc3c(C#N)cccc3C(=O)N(C)C[C@@H](OC)[C@@H](C)C(=O)N(C)C[C@@H]1O2 | inactive |

| Structure (SMILES) | outcome |
| --- | --- |
| CCNC(=O)C[C@H]1CC[C@@H](NC(=O)NC2CCCCC2)[C@H](CO)O1 | inactive |
| O=C(NC(=S)NCC1COc2ccccc2O1)c1ccccc1 (stereo not given) | inactive |
| COc1ccc(NC(=O)N(C)C[C@H]2OCCCC[C@@H](C)Oc3ccc(NC(=O)c4ccccc4)cc3C(=O)N([C@H](C)CO)C[C@H]2C)cc1 | inactive |
| Cc1cc(C(=O)Nc2cccc3c2O[C@@H](CN(C)S(=O)(=O)c2ccccc2)[C@@H](C)CN([C@@H](C)CO)C3=O)n(C)n1 | inactive |
| CC(NC(=O)COc1ccccc1C(C)(C)C)c1ccccc1 (stereo not given) | inactive |
| O=C1CCC(C(=O)Nc2cccc3ccccc23)N1 (stereo not given) | inactive |
| C[C@@H]1CN([C@@H](C)CO)C(=O)c2cc(NC(=O)C3CC3)ccc2O[C@H]1CN(C)Cc1ccc2c(c1)OCO2 | inactive |
| C[C@H]1CN([C@@H](C)CO)C(=O)CCCn2cc(nn2)CO[C@@H]1CN(C)Cc1ccc(C(F)(F)F)cc1 | inactive |
| C[C@H](CO)N1C[C@H](C)[C@@H](CN(C)Cc2ccc(Oc3ccccc3)cc2)Oc2ccc(NC(=O)Nc3ccc4c(c3)OCO4)cc2C1=O | inactive |
| CNC[C@H]1OCCCC[C@H](C)Oc2ccc(NC(=O)Cc3ccccc3)cc2C(=O)N([C@H](C)CO)C[C@@H]1C | inactive |
| C/C=C/c1ccc([C@@H]2[C@@H](CNC(=O)C3CCC3)N(C(=O)NCCC)[C@H]2CO)cc1 | inactive |
| CCC(=O)N1[C@H](CO)[C@H](c2ccc(-c3ccc(F)cc3)cc2)[C@@H]1CNC(C)=O | inactive |
| Cc1cccc(C)c1NC(=S)NN(Cc1ccccc1)c1ccccc1 | inactive |
| CCC(C)(C(=O)Nc1ccccc1C)N(C(=O)CNC(C)=O)c1ccccc1C (stereo not given) | inactive |
| Cc1ccc(CSc2ncnc3c2cnn3-c2ccccc2)cc1 | inactive |
| CN1c2ccc(-c3ccc(F)cc3)cc2[C@H]2[C@H](CCN2S(=O)(=O)c2cccc(F)c2)[C@H]1CO | inactive |
| CC(NC(=O)COc1ccccc1-c1ccccc1)c1ccccc1 (stereo not given) | inactive |
| CCC(=O)N1[C@H](CO)[C@@H](c2ccc(-c3cccnc3)cc2)[C@@H]1CN(C)C(C)=O | inactive |
| O=C(C[C@H]1CC[C@H]2[C@@H](COC[C@H](O)CN2Cc2cc(F)cc(F)c2)O1)Nc1nccs1 | inactive |
| O=C(NC[C@H]1[C@H](c2ccccc2)[C@H](CO)N1C(=O)Cc1cccnc1)C1CCC1 | inactive |
